# A number with no mark means an inactive call.
# Tests used:
# Assay in all cases: log2 ratio of Biotin-Ahx-Ub-VS probe labelling (fragment/DMSO); higher = less target engagement (more negative = stronger competition), active = hit call of the paper (q ≤ 0.05, log2 ratio ≤ -1)
# Settings in all cases: compound concentration: 200 uM; treatment time: 3 h
# [1] = molecular target: T1, ALG13 (UniProt Q9NP73)
# T1 sequence (whole entry): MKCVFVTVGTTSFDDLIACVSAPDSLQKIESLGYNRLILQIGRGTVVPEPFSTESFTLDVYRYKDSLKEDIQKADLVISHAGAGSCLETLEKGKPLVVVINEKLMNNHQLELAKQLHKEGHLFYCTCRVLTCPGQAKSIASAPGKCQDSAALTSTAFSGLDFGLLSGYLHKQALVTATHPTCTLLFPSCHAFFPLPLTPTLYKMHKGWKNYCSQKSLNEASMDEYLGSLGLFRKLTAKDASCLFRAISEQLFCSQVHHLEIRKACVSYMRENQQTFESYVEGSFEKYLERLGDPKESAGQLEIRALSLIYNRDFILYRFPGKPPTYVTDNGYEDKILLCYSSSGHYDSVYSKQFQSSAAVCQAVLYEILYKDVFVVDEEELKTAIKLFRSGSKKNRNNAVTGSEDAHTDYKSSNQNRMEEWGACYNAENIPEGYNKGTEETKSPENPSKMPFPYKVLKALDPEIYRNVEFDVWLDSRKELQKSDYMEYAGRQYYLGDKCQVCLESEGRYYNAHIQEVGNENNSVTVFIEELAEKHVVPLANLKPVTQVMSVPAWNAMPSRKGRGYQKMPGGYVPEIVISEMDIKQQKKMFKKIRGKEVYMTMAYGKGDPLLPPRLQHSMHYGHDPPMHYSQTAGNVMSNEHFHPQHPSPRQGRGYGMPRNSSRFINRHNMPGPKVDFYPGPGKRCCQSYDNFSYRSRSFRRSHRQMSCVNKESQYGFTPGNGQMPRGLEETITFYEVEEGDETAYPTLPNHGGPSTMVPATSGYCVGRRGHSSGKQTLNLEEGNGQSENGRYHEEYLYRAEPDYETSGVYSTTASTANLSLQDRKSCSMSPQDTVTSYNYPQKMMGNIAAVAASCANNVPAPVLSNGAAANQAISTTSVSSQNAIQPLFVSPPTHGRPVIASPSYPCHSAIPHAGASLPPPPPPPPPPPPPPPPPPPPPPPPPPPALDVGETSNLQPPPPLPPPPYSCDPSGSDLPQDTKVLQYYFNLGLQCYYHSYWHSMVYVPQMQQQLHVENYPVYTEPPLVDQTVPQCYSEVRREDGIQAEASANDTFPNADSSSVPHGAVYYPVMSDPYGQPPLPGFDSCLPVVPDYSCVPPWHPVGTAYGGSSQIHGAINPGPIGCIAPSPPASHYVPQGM
# Outline: (§1)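 Triplicate samples of HEK293T lysate, 495 µg each, received fragment at 200 µM or vehicle for 3 h, followed by Biotin-Ahx-Ub-VS (0.5 µM final) for 1 h. After NeutrAvidin enrichment of labelled DUBs and LysC/trypsin digestion, peptides were run by diaPASEF LC-MS/MS. The values are average log2 fragment/vehicle ratios from global-median-normalised Spectronaut label-free quantities, tested by unpaired t-test on proteins having ≥2 unique peptides.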
# [2] = molecular target: ATXN3 (UniProt P54252)
# Outline: as §1
# [3] = molecular target: T2, BAP1 (UniProt Q92560)
# T2 sequence (whole entry): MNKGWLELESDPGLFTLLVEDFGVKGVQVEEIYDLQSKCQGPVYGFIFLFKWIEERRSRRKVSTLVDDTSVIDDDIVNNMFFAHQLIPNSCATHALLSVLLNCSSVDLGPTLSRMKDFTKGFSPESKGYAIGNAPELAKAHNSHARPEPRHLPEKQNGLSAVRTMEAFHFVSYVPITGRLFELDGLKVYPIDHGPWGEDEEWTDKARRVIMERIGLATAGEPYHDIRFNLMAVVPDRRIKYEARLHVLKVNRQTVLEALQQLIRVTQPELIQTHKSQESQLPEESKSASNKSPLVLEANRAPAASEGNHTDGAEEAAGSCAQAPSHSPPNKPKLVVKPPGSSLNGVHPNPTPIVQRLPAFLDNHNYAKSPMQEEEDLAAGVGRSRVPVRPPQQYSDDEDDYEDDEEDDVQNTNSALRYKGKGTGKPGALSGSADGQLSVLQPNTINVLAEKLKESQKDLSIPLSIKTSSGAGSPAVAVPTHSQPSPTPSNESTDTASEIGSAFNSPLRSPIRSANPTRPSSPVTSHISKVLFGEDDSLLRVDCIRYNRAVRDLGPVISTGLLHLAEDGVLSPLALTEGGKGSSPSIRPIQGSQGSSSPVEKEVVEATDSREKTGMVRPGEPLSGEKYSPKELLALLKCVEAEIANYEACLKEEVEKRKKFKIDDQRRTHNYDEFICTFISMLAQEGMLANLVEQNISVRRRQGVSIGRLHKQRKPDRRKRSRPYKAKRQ
# Outline: as §1
# [4] = molecular target: EIF3F (UniProt O00303)
# Outline: as §1
# [5] = molecular target: EIF3H (UniProt O15372)
# Outline: as §1
# [6] = molecular target: T3, FAM105A (UniProt Q9NUU6)
# T3 sequence (whole entry): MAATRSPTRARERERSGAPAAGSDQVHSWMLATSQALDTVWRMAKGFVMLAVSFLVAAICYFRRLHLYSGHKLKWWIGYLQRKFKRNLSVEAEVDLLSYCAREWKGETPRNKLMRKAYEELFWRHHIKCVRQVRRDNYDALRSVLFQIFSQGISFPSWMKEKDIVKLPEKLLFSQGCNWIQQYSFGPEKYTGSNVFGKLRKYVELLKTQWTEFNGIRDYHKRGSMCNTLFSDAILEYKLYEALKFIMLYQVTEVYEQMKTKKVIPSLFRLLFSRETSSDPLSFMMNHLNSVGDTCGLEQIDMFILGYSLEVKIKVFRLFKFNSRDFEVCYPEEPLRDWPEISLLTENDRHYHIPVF
# Outline: as §1
# [7] = molecular target: OTUB1 (UniProt Q96FW1)
# Outline: as §1
# [8] = molecular target: T4, OTUD4 (UniProt Q01804)
# T4 sequence (whole entry): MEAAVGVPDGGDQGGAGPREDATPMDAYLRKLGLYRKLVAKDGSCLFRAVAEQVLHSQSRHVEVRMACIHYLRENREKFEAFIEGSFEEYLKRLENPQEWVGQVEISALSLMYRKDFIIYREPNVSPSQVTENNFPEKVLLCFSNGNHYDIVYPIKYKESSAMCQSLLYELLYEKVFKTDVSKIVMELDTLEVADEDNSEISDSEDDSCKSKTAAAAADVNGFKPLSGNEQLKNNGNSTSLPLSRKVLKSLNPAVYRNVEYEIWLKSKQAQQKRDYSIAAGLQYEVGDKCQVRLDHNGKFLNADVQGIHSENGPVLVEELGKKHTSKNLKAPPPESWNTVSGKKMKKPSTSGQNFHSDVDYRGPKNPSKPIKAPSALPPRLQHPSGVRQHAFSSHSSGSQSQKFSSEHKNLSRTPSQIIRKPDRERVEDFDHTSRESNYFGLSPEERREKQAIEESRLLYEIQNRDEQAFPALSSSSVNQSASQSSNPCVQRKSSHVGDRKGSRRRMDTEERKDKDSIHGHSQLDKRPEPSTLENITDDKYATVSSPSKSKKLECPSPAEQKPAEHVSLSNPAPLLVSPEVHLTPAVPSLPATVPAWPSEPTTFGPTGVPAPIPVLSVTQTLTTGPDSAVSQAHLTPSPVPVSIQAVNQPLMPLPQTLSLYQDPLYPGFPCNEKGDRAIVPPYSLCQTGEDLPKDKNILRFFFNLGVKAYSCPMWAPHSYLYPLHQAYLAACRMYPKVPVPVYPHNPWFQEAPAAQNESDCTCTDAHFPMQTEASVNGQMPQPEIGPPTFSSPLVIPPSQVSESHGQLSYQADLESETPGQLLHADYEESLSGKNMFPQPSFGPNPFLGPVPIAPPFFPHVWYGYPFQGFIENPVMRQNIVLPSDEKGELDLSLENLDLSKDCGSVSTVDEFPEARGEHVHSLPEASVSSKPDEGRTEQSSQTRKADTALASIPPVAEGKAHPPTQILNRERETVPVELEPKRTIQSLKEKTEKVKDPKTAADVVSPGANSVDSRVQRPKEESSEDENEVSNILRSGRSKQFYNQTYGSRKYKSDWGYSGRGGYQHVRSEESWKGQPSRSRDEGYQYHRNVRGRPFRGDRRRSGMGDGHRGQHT
# Outline: as §1
# [9] = molecular target: T5, OTUD5 (UniProt Q96G74)
# T5 sequence (whole entry): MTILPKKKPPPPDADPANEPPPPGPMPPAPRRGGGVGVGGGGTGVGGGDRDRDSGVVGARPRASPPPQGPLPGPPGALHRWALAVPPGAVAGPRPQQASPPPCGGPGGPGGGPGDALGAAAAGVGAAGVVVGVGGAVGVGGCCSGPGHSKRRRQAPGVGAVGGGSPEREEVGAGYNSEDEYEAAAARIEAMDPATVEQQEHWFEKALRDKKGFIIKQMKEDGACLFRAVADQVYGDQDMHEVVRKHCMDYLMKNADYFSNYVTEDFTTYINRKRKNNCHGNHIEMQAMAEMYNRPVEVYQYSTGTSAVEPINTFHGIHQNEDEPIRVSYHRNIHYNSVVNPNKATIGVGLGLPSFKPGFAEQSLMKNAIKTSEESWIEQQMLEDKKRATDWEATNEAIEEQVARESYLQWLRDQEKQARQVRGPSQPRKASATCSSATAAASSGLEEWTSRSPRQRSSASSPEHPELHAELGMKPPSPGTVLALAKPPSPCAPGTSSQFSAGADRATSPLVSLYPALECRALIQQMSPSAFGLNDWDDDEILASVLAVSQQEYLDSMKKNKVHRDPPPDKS
# Outline: as §1
# Sequence of EIF3H (O15372 whole entry): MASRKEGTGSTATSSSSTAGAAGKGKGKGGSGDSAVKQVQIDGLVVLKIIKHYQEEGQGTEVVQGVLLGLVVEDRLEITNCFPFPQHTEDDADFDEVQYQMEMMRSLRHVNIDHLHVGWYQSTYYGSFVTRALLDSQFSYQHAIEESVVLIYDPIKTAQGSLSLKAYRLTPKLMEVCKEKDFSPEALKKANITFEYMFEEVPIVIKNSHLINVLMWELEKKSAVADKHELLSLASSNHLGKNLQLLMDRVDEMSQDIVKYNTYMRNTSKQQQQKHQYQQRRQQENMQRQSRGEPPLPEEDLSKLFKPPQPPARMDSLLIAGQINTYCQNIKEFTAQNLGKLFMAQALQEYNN
# Sequence of OTUB1 (Q96FW1 whole entry): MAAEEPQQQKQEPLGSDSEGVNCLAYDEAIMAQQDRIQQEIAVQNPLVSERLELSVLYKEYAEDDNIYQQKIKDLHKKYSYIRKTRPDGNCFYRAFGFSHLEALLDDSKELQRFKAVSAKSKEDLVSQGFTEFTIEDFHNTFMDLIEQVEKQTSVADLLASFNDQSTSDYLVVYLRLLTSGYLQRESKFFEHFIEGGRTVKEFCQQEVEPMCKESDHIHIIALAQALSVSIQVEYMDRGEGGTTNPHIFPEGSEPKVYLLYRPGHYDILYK
# Sequence of ATXN3 (P54252 whole entry): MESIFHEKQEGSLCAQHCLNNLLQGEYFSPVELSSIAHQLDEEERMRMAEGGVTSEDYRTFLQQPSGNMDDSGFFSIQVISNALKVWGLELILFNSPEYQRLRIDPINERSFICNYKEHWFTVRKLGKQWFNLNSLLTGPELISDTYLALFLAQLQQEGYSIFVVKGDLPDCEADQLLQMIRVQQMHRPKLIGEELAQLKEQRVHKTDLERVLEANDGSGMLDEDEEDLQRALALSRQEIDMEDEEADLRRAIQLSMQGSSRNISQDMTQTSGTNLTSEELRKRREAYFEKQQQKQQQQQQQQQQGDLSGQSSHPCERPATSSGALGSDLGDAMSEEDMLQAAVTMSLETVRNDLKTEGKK
# Sequence of EIF3F (O00303 whole entry): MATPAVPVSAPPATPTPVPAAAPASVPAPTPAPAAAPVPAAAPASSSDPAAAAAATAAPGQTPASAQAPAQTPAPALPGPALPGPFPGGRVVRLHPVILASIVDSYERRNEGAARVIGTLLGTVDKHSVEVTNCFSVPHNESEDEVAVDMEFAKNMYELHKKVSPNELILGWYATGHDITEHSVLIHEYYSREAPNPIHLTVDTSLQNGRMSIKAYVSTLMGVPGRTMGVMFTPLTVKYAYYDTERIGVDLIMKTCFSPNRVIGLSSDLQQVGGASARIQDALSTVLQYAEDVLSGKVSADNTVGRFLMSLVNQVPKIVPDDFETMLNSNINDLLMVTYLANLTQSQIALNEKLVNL
compound,measurement,setting,value
O=C(CCl)NCCc1ccc(F)cc1,log2 ratio of Biotin-Ahx-Ub-VS probe labelling,[1],-0.037
same,log2 ratio of Biotin-Ahx-Ub-VS probe labelling,[2],-0.166
same,log2 ratio of Biotin-Ahx-Ub-VS probe labelling,[3],-1.07 (active)
same,log2 ratio of Biotin-Ahx-Ub-VS probe labelling,[4],0.0338
same,log2 ratio of Biotin-Ahx-Ub-VS probe labelling,[5],0.194
same,log2 ratio of Biotin-Ahx-Ub-VS probe labelling,[6],-0.364
same,log2 ratio of Biotin-Ahx-Ub-VS probe labelling,[7],-0.291
same,log2 ratio of Biotin-Ahx-Ub-VS probe labelling,[8],-0.143
same,log2 ratio of Biotin-Ahx-Ub-VS probe labelling,[9],-0.544

# From the supplement of paper PMC11732987, “Enantioselective OTUD7B fragment discovery through chemoproteomics screening and high-throughput optimisation” (Communications Chemistry, 2025)
